Over roughly 33,000 sequences, “e-score” has its median near -0.037; the highest 2% begin near 0.34. The list comes from a sample in which the highest values are over-represented; it also holds similar and randomly drawn sequences.

The experiment deals with T1, GST-Rok (full length) (Bacillus subtilis subsp. subtilis str. …, UniProt O34857 1-191).
T1 sequence: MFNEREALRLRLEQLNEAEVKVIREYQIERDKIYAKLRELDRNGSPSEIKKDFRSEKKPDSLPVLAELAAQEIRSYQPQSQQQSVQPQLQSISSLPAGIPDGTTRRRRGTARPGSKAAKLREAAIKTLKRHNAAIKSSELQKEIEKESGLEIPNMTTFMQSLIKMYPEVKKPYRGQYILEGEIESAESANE
Kind of experiment: protein binding microarray; Rok is a gene silencer of Bacillus subtilis; high values mean tight binding. To be noted: protein: recombinant; tags: GST (pTH5325, pDEST15-Magic modified); dsDNA, one strand shown. The gist of the method:
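Each has a 25-mer constant primer and a 35-mer variable part from a de Bruijn sequence of order 10, covering every non-palindromic 8-mer at least 32 times (palindromic 16). Preference for each 8-mer is given as a rank-based, unitless enrichment score (E-score). Its range runs from 0.5 (most favored) to −0.5 (most disfavored).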
As for AATTACTG, the binding signal was determined as 0.191 E-score.
Turning to AGGTAGAG, the binding signal is 0.122 E-score.
Next, GTAAATAC: 0.352 E-score.
The figure for CGCAATAA is 0.185 E-score; for CAATGTAC it is 0.263 E-score; for TCGAAAAA it is -0.0412 E-score.
The figure for TAGCAGGA is -0.0921 E-score; for ACACATGA it is 0.211 E-score; for GACCAGTA it is 0.0441 E-score.
Consider AGCTACCA, for which the binding signal worked out at 0.358 E-score.
The figure for ATCTAGTC is 0.297 E-score.
On to ACTAATAC, for which the binding signal came out at 0.265 E-score.
The figure for TCGAATCA is -0.0502 E-score; for CTCGCGAG it is -0.0252 E-score.
The figure for CTAGTTTC is 0.413 E-score; for ATTTAGGC it is -0.0308 E-score.
In the case of GTAGGAAC, the binding signal was determined as 0.0415 E-score.
Turning to TAAAACTA, the binding signal worked out at 0.375 E-score.
The figure for AGAAGGAC is -0.175 E-score.
Next, GTTATGAA: 0.155 E-score; CAGTAGTA: 0.343 E-score; GCGGTATA: 0.347 E-score.
The figure for CCATATCC is -0.0185 E-score; for CCGAATAG it is -0.00823 E-score; for TCTAGTCA it is 0.183 E-score.
Take AATTAAAC: the binding signal stood at 0.0743 E-score.
Take ATATATCA: the binding signal was determined as 0.398 E-score.
Next, AGTATTAC: 0.26 E-score; AACGGTGG: 0.0395 E-score.
The figure for AAATTATG is 0.215 E-score; for TATGTAGA it is 0.292 E-score.
Next, CGTAGAAC: 0.0102 E-score; ACATACTG: 0.141 E-score; ATACTAGA: 0.349 E-score.
As for CAGTGTAA, the binding signal stood at 0.192 E-score.
For CACGTATG, the binding signal amounted to 0.0605 E-score.
With GCAGTTTA, the binding signal amounted to 0.0849 E-score.
Turning to GTATAGTA, the binding signal was 0.316 E-score.
The figure for AGTAAATG is 0.19 E-score; for GCTAGTAC it is 0.181 E-score.
The figure for ACTACTGA is 0.323 E-score; for ATAGTTCC it is 0.135 E-score; for GCACTTAC it is -0.0436 E-score.
Next, AAAAACTC: 0.0197 E-score; AGAGGTGA: -0.164 E-score.
AACTAGCT: the binding signal is 0.317 E-score.
The figure for AGGATCAC is -0.0581 E-score.
For GTAGTAAA, the binding signal came to 0.348 E-score.
Next, CAGTTATA: 0.288 E-score; ATAACCAA: 0.276 E-score.
Next, ATATTTAG: 0.287 E-score.
Next, AGTTTCTA: 0.402 E-score; ATAAACTA: 0.361 E-score; CTATATTA: 0.384 E-score.
Regarding ACTAGATG, the binding signal stood at 0.339 E-score.
The figure for ATGAGATA is 0.346 E-score; for CTGTTATA it is 0.308 E-score; for ACCGGCAG it is -0.0541 E-score.
Turning to CGAATCTC, the binding signal was -0.0708 E-score.
The figure for TAGGTAGA is 0.361 E-score.
Turning to AGATATAT, the binding signal worked out at 0.395 E-score.
AAAGTCGC: the binding signal was 0.0343 E-score.
Next, TAATTTCA: 0.273 E-score; AGCTAGAT: 0.215 E-score.
Take ACCTAGTA: the binding signal was 0.292 E-score.
Next, CGAGTTAA: 0.153 E-score; TAGTTACA: 0.349 E-score; CTGTACAA: 0.0838 E-score.
Next, GTTAGATA: 0.241 E-score; ATGAATTG: 0.0516 E-score; CTAAATAC: 0.351 E-score.
With ATATAGAA, the binding signal came out at 0.354 E-score.
The figure for AGATAACA is 0.241 E-score; for AAATGTAT it is 0.281 E-score.
The figure for CATAGCTA is 0.306 E-score; for ATCCTTCC it is -0.158 E-score.
The figure for ACATATTG is 0.148 E-score; for AGTAACTC it is 0.0592 E-score; for GAATGGAC it is -0.0766 E-score.
ATCAGAGC: the binding signal was found to be -0.105 E-score.
The figure for GTTAACGA is 0.241 E-score; for AAATAGCC it is 0.046 E-score.
Next, ATTTTCTA: 0.397 E-score; AAATCTCG: 0.144 E-score; AGTATATC: 0.221 E-score.
The figure for CTAGTTCC is 0.188 E-score; for GAACTAGA it is 0.36 E-score.
With GAGGCATC, the binding signal is -0.172 E-score.
Next, ACATGCCA: 0.0568 E-score.
The figure for ACTAGATC is 0.327 E-score; for AACTACGA it is 0.292 E-score; for AGGTTGAC it is -0.156 E-score.
The figure for ACTAGAAT is 0.356 E-score.
In the case of GCCAAGTA, the binding signal was 0.107 E-score.
The figure for CGCAACTC is -0.103 E-score.
The figure for ATTTTGAA is 0.162 E-score; for TAAACTAA it is 0.288 E-score.
For CGTAGGCC, the binding signal was determined as -0.17 E-score.
For the sequence GAACTACC, the binding signal was 0.338 E-score.
The figure for AAGACGTA is 0.132 E-score; for ACCGATCC it is -0.198 E-score.
Next, ATTTATAA: 0.333 E-score.
With ATAATACA, the binding signal is 0.237 E-score.
Next, AGGTTCAT: -0.0409 E-score; ATGTAGAG: 0.199 E-score; CTCAGTTC: -0.0174 E-score.
CGTTGAAG: the binding signal came out at 0.0718 E-score.
On to CTCTACAA, for which the binding signal was 0.0924 E-score.
Next, GAATTGTA: 0.254 E-score; AGTTTCTC: 0.274 E-score.

The record behind these values is publication PMC6212790, “How bacterial xenogeneic silencer rok distinguishes foreign from self DNA in its resident genome”.
